An excerpt weighted towards active compounds, which were near 2.4% of everything screened.
PfGluPho inh – PfG6PD (Plasmodium falciparum) enzyme inhibition; inhibition, % at 20 µM; AID 504690; PfGluPho enzyme, NADPH resazurin-diaphorase fluorescence; 0.78% of 350,000 active;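 active = inhibition reaching at least a set limit at 20 µM in the primary screen, cut at about 59% in these data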;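 note: 0% = DMSO wells with substrate and 100% = DMSO wells lacking glucose-6-phosphate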
A3A deaminase – blocks human APOBEC3A ssDNA deamination | P31941 | recombinant A3A, FAM/TAMRA ssDNA deamination fluorescence | inhibition, % at 20 µM | 0.41% of 330,000 active;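 active = at least 40% inhibition at 20 µM here, with at most 30% in a related deaminase screen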;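 note: plate controls were A3A with DMSO for no effect and wells lacking A3A enzyme for full effect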
M18AAP inhibitor – PfM18AAP enzyme inhibition; 1.2% of 290,000 active; inhibition, % at 7.35 µM; recombinant PfM18AAP, H-Glu-NHMec fluorogenic cleavage; AID 1822;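 active = inhibition above the campaign mean inhibition over all tested compounds plus 3 SD, cut at about 28% in these data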;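 note: 0% = plate median of test compound wells and 100% = 2 mM ZnCl2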
CR mimetic SO – yeast age-related superoxide inhibition as caloric restriction mimetic; 0.18% of 330,000 active; S. cerevisiae aged cells, superoxide DHE fluorescence; stronger effect = lower value; superoxide response (% of plate mean), % at 10 µM;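 active = superoxide response under a set limit, about three screen SD below normal, cut at about 65% in these data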;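 note: yeast aged for seven days with compound at 30 °C before DHE staining; 100% = average MFI of all compound-treated wells on the plate with controls excluded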
APOBEC3G inh – blocks human APOBEC3G single-stranded DNA deamination. Q9HC16. inhibition, % at 20 µM. recombinant A3G, ssDNA deamination FAM/TAMRA fluorescence. AID 493012. 0.28% of 330,000 active;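 active = inhibition of at least 40% at 20 µM, with no more than 30% in the related APOBEC3A deaminase screen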;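 note: plate controls were DMSO wells with A3G for no effect and wells lacking A3G enzyme for full effect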
Target sequence (Q9HC16 whole entry, looked up): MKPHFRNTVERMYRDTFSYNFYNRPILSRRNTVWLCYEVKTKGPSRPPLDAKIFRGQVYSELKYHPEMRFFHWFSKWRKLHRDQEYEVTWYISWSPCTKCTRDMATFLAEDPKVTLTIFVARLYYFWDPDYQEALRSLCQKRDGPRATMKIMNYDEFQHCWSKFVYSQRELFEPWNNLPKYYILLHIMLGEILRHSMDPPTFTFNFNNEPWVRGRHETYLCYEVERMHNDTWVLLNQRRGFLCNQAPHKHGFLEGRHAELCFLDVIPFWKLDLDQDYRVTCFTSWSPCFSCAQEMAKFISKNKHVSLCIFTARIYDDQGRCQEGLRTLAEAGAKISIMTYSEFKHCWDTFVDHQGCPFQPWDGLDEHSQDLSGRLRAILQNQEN
A3G conf – APOBEC3G (human) deaminase inhibition, confirmed; shares compounds with APOBEC3G inh; recombinant A3G ssDNA deaminase, UDG/FAM-TAMRA fluorescence; inhibition, % at 20 µM; 72% of 890 active; AID 493152;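 active = inhibition reaching a set limit in any replicate at 20 µM, the limit being 80% of the first screen's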
UDG A3G counter – E. coli UDG inhibition in APOBEC3G counter-screen. shares compounds with APOBEC3G inh. UDG counterscreen, FAM/TAMRA oligo fluorescence. inhibition, % at 20 µM. 710 tested, under 10 active;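 active = compounds giving 40% or more inhibition at 20 µM in any one of the three replicates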;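 note: plate controls were DMSO wells with UDG and oligo for no effect and DMSO wells lacking both for full effect; inhibitors lower the FAM signal released by uracil excision and alkaline cleavage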
Active calls of the source: *; i = inactive; . = no result shown.

SMILES	PfGluPho inh	A3A deaminase	M18AAP inhibitor	CR mimetic SO	APOBEC3G inh	A3G conf	UDG A3G counter
Cc1cccc(C=Nc2ccc3c(c2)oc2ccccc23)c1O	0	-3	-7	91	-4	.	.
COc1cc(C2NC(=O)NC(C)=C2C(=O)OC2CCCCC2)cc(Cl)c1O (stereo unspecified)	-7	0	10	73	-4	.	.
CN(C)S(=O)(=O)n1cc(/C=C(\NC(=O)c2ccccc2Cl)C(=O)N2CCCC2)c2ccccc21	11	-8	0	85	-6	.	.
Cc1cccc(C)c1OCc1n[nH]c(=S)n1N	17	3	15	85	40*	54*	-3
Nc1nc(N2CCN(c3cccc(Cl)c3)CC2)n[nH]1	-13	-5	0	102	-2	.	.
COc1ccc(OCc2n[nH]c(=S)n2Cc2ccco2)cc1	29	-3	12	102	43*	72*	10
CC(C)Cn1c(-c2ccc(Br)o2)n[nH]c1=S	30	-4	13	100	41*	76*	-4
COc1ccc(CCNC(=O)CSc2nnc(CNC(=O)c3cc(OC)c(OC)c(OC)c3)o2)cc1OC	-14	-5	-4	78	-6	.	.
S=c1[nH]c2ccc(Cl)cc2[nH]1	51	-1	12	96	41*	81*	-3
S=c1[nH]c2ccccc2n1Cc1ccccc1	55	-2	14	96	50*	54*	1
Oc1cccc(/C=N/N(Cc2ccccc2)c2ccccc2)c1	3	6	-3	93	-4	.	.
CCOC(=O)c1cccc(NC(=O)Cn2cc3c(n2)CCC(C)C3)c1 (stereo unspecified)	-8	2	4	102	47*	-2	.
CCc1ccc(CN2CCC(C(=O)Nc3ccc(Oc4ccccc4)nc3)CC2)o1	0	1	-1	104	41*	0	.
Cc1ccsc1/C=N/n1c(-c2ccccn2)n[nH]c1=S	35	1	7	80	60*	63*	1
CN1c2ccsc2C(O)=C(C(=S)Nc2ccccc2)S1(=O)=O	22	-2	6	98	-2	.	.
S=C(c1ccc(-c2cccc(Cl)c2)o1)N1CCOCC1	58	-3	10	i	43*	26	0
COc1cc(C(=O)NCc2nnc(SCC(=O)Nc3cc(C)on3)o2)cc(OC)c1OC	-2	1	24	93	-5	.	.
O=C(CN1CCCCCC1)Nc1ccccc1C(=O)Nc1ccccc1	4	2	.	96	11	.	.
CN(C)CCNC(=O)C(=O)C1C(=O)Nc2ccccc21 (stereo unspecified)	.	-6	18	98	-11	.	.
COc1ccccc1-c1nn2c(C3COc4ccccc4O3)nnc2s1 (stereo unspecified)	50	-2	6	109	51*	3	4
CCC(NS(=O)(=O)c1ccc(OC)cc1)C(=O)NCCc1ccccc1 (stereo unspecified)	-14	1	-11	149	-6	.	.
CN(CC(=O)NCCc1ccccc1)S(=O)(=O)c1ccc(Br)s1	-5	-2	-7	103	-2	.	.
COc1ccc(N2C(=O)CC(Sc3n[nH]c(-c4ccccc4)n3)C2=O)cc1 (stereo unspecified)	12	-3	-20	91	53*	62*	-2
Cc1[nH]c2ccc(C(=O)Nc3ccncc3)cc2c1C	53	-7	2	83	-8	.	.
S=c1[nH]nc(-c2cccnc2)n1/N=C/C=C/c1ccccc1	19	-5	20	113	42*	75*	-2
Nc1nc(-c2cc3c(cc2Cl)OCCO3)cs1	0	-1	-5	106	52*	-9	-3
COc1ccc(OCCC(=O)OCC(=O)NCc2ccccc2OC)cc1	18	14	.	101	-9	.	.
O=C(Nc1ccc(Cl)c(Cl)c1)c1ccc(Cl)c(Cl)c1	6	-2	3	89	-1	.	.
O=C(Cn1cnc([N+](=O)[O-])n1)c1ccccc1	12	-3	0	106	-4	.	.
c1ccc(CCc2nn3c(Cc4ccccc4)nnc3s2)cc1	49	2	5	94	53*	59*	.

From PubChem BioAssay
